For some of these results: Entries with a potency or affinity are not part of this list. Activity calls are given as the source filed them.
Key:
[1] = Ebola virus entry assay, green fluorescence channel
[2] = Ebola virus entry assay, ratio channel readout
[3] = Ebola virus entry assay, blue channel fluorescence
[4] = Ebola virus entry assay, ratio channel
[5] = Ebola virus entry assay, reporter ratio channel; AC50: Channel type: primary unless noted; outcome: Channel type: primary unless noted
[6] = Ebola virus entry cell assay, ratio channel
[7] = Ebola virus entry reporter assay, green channel fluorescence
[8] = Ebola virus entry assay, blue channel (ratio component)

CC(N)C12CC3CC(CC(C3)C1)C2 (stereo not drawn)
outcome [1]: inactive
outcome [2]: inactive
AC50 [3]: 28.2 µM (active)
AC50 [4]: 28.2 µM (active)
AC50 [5]: 28.2 µM (active)
outcome [6]: inactive

COc1cc(C(C)=O)ccc1OCCCN1CCC(c2noc3cc(F)ccc23)CC1
outcome [1]: inactive
outcome [2]: inactive
AC50 [3]: 31.6 µM (active)
AC50 [4]: 28.2 µM (active)
AC50 [5]: 28.2 µM (active)
outcome [6]: inactive

COc1cc2c(cc1OC)C(=O)C(CC1CCN(Cc3ccccc3)CC1)C2 (stereo not drawn)
outcome [1]: inactive
outcome [2]: inactive
AC50 [3]: 35.5 µM (active)
AC50 [4]: 22.4 µM (active)
AC50 [5]: 22.4 µM (active)
outcome [7]: inactive
outcome [6]: inactive

CCc1nn(CCCN2CCN(c3cccc(Cl)c3)CC2)c(=O)n1CCOc1ccccc1
outcome [1]: inactive
outcome [2]: inactive
AC50 [3]: 39.8 µM (active)
AC50 [4]: 31.6 µM (active)
AC50 [5]: 31.6 µM (active)
AC50 [6]: 22.4 µM (active)

COc1cc2nc(N3CCN(C(=O)c4ccco4)CC3)nc(N)c2cc1OC
outcome [1]: inactive
outcome [2]: inactive
AC50 [3]: 15.8 µM (active)
AC50 [4]: 12.6 µM (active)
AC50 [5]: 12.6 µM (active)
AC50 [6]: 12.6 µM (active)

CNCCCC1c2ccccc2C=Cc2ccccc21
outcome [1]: inactive
AC50 [2]: 8.92 µM (active)
AC50 [3]: 10 µM (active)
AC50 [4]: 8.91 µM (active)
AC50 [5]: 8.91 µM (active)
AC50 [6]: 8.91 µM (active)

COc1cc2ncnc(Nc3ccc(F)c(Cl)c3)c2cc1OCCCN1CCOCC1
outcome [1]: inactive
outcome [2]: inactive
AC50 [3]: 2.82 µM (active)
AC50 [4]: 2.51 µM (active)
AC50 [5]: 2.51 µM (active)
outcome [7]: inactive
AC50 [6]: 15.8 µM (active)

CCCN(CCc1cccs1)[C@H]1CCc2c(O)cccc2C1
outcome [1]: inactive
outcome [2]: inactive
AC50 [3]: 25.1 µM (active)
AC50 [4]: 25.1 µM (active)
AC50 [5]: 25.1 µM (active)
AC50 [6]: 15.8 µM (active)

CS(=O)(=O)CCNCc1ccc(-c2ccc3ncnc(Nc4ccc(OCc5cccc(F)c5)c(Cl)c4)c3c2)o1
outcome [1]: inactive
outcome [2]: inactive
AC50 [3]: 3.55 µM (active)
AC50 [4]: 3.98 µM (active)
AC50 [5]: 3.98 µM (active)
outcome [6]: inactive

OCCN1CCN(CCCN2c3ccccc3Sc3ccc(Cl)cc32)CC1
outcome [1]: inactive
AC50 [2]: 5.63 µM (active)
AC50 [3]: 2.82 µM (active)
AC50 [4]: 2.24 µM (active)
AC50 [5]: 2.24 µM (active)
AC50 [6]: 5.62 µM (active)

CN1CCN(C2=Nc3cc(Cl)ccc3Nc3ccccc32)CC1
outcome [1]: inactive
outcome [2]: inactive
AC50 [3]: 15.8 µM (active)
AC50 [4]: 14.1 µM (active)
AC50 [5]: 14.1 µM (active)
outcome [7]: inactive
outcome [6]: inactive

COC(=O)Nc1nc2ccc(C(=O)c3ccccc3)cc2[nH]1
outcome [1]: inactive
outcome [2]: inactive
AC50 [3]: 1.41 µM (active)
AC50 [4]: 1.26 µM (active)
AC50 [5]: 1.26 µM (active)
outcome [8]: inactive
AC50 [6]: 5.62 µM (active)

COC(=O)[C@H]1[C@H]2C[C@@H]3c4[nH]c5cc(OC)ccc5c4CCN3C[C@H]2C[C@@H](OC(=O)c2cc(OC)c(OC)c(OC)c2)[C@@H]1OC
outcome [1]: inactive
outcome [2]: inactive
AC50 [3]: 31.6 µM (active)
AC50 [4]: 25.1 µM (active)
AC50 [5]: 25.1 µM (active)
outcome [7]: inactive
outcome [6]: inactive

CN1CCC[C@@H]1CCO[C@](C)(c1ccccc1)c1ccc(Cl)cc1
outcome [1]: inactive
AC50 [2]: 3.17 µM (active)
AC50 [3]: 1.78 µM (active)
AC50 [4]: 1.41 µM (active)
AC50 [5]: 1.41 µM (active)
AC50 [6]: 3.16 µM (active)

CN(C)CC/C=C1\c2ccccc2COc2ccccc21
outcome [1]: inactive
outcome [2]: inactive
AC50 [3]: 20 µM (active)
AC50 [4]: 14.1 µM (active)
AC50 [5]: 14.1 µM (active)
AC50 [6]: 25.1 µM (active)

COC(=O)C1=C(C)NC(C)=C(C(=O)OCCN(C)Cc2ccccc2)C1c1cccc([N+](=O)[O-])c1 (stereo not drawn)
outcome [1]: inactive
outcome [2]: inactive
AC50 [3]: 12.6 µM (active)
AC50 [4]: 10 µM (active)
AC50 [5]: 10 µM (active)
outcome [7]: inactive
AC50 [6]: 28.2 µM (active)

CN(C)CCC=C1c2ccccc2C=Cc2ccccc21
outcome [1]: inactive
outcome [2]: inactive
AC50 [3]: 11.2 µM (active)
AC50 [4]: 10 µM (active)
AC50 [5]: 10 µM (active)
AC50 [6]: 12.6 µM (active)

Cc1ccsc1C(=CCCN1CCC[C@@H](C(=O)O)C1)c1sccc1C
outcome [1]: inactive
outcome [2]: inactive
AC50 [3]: 35.5 µM (active)
AC50 [4]: 20 µM (active)
AC50 [5]: 20 µM (active)
outcome [7]: inactive
outcome [6]: inactive

CCN(CC)CCN1C(=O)CN=C(c2ccccc2F)c2cc(Cl)ccc21
outcome [1]: inactive
outcome [2]: inactive
AC50 [3]: 35.5 µM (active)
outcome [4]: inactive
AC50 [5]: 39.8 µM (active)
outcome [7]: inactive
outcome [6]: inactive

C[C@@H](NCCCc1cccc(C(F)(F)F)c1)c1cccc2ccccc12
outcome [1]: inactive
outcome [2]: inactive
AC50 [3]: 3.98 µM (active)
AC50 [4]: 3.55 µM (active)
AC50 [5]: 3.55 µM (active)
AC50 [6]: 12.6 µM (active)

Cc1ccc(NC(=O)c2ccc(CN3CCN(C)CC3)cc2)cc1Nc1nccc(-c2cccnc2)n1
outcome [1]: inactive
outcome [2]: inactive
AC50 [3]: 22.4 µM (active)
AC50 [4]: 12.6 µM (active)
AC50 [5]: 12.6 µM (active)
outcome [7]: inactive
AC50 [6]: 28.2 µM (active)

CN(C)CCC=C1c2ccccc2CCc2ccccc21
outcome [1]: inactive
outcome [2]: inactive
AC50 [3]: 8.91 µM (active)
AC50 [4]: 7.94 µM (active)
AC50 [5]: 7.94 µM (active)
outcome [7]: inactive
AC50 [6]: 11.2 µM (active)

CCCNCC(O)COc1ccccc1C(=O)CCc1ccccc1 (stereo not drawn)
outcome [1]: inactive
AC50 [2]: 8.92 µM (active)
AC50 [3]: 8.91 µM (active)
AC50 [4]: 7.94 µM (active)
outcome [5]: inactive [Channel type: confirmation]
outcome [8]: inactive
AC50 [6]: 8.91 µM (active)

CN1CCC(=C2c3ccccc3C=Cc3ccccc32)CC1
outcome [1]: inactive
outcome [2]: inactive
AC50 [3]: 11.2 µM (active)
AC50 [4]: 10 µM (active)
AC50 [5]: 10 µM (active)
outcome [7]: inactive
AC50 [6]: 14.1 µM (active)

CSc1ccc2c(c1)N(CCC1CCCCN1C)c1ccccc1S2 (stereo not drawn)
outcome [1]: inactive
outcome [2]: inactive
AC50 [3]: 3.55 µM (active)
AC50 [4]: 3.16 µM (active)
AC50 [5]: 3.16 µM (active)
AC50 [6]: 6.31 µM (active)

CC12CC3CC(C)(C1)CC(N)(C3)C2
outcome [1]: inactive
outcome [2]: inactive
AC50 [3]: 14.1 µM (active)
AC50 [4]: 14.1 µM (active)
AC50 [5]: 14.1 µM (active)
outcome [7]: inactive
outcome [6]: inactive

CCN(CC)CCOC(=O)C1(C2CCCCC2)CCCCC1
outcome [1]: inactive
outcome [2]: inactive
AC50 [3]: 12.6 µM (active)
AC50 [4]: 10 µM (active)
AC50 [5]: 10 µM (active)
outcome [7]: inactive
AC50 [6]: 15.8 µM (active)

CN1CCN(C(c2ccccc2)c2ccccc2)CC1
outcome [1]: inactive
outcome [2]: inactive
AC50 [3]: 28.2 µM (active)
AC50 [4]: 22.4 µM (active)
AC50 [5]: 22.4 µM (active)
outcome [7]: inactive
outcome [6]: inactive

CCCCc1oc2ccc(NS(C)(=O)=O)cc2c1C(=O)c1ccc(OCCCN(CCCC)CCCC)cc1
outcome [1]: inactive
outcome [2]: inactive
AC50 [3]: 0.891 µM (active)
AC50 [4]: 0.891 µM (active)
outcome [5]: inactive [Channel type: confirmation]
AC50 [6]: 3.16 µM (active)

Cc1c(O)cccc1C(=O)N[C@@H](CSc1ccccc1)[C@H](O)CN1C[C@H]2CCCC[C@H]2C[C@H]1C(=O)NC(C)(C)C
outcome [1]: inactive
outcome [2]: inactive
AC50 [3]: 39.8 µM (active)
outcome [4]: inactive
AC50 [5]: 39.8 µM (active)
outcome [7]: inactive
outcome [6]: inactive

CN(C)CCC[C@@]1(c2ccc(F)cc2)OCc2cc(C#N)ccc21
outcome [1]: inactive
outcome [2]: inactive
AC50 [3]: 39.8 µM (active)
outcome [4]: inactive
AC50 [5]: 39.8 µM (active)
outcome [7]: inactive
outcome [6]: inactive

CO[C@]12CC[C@@]3(C[C@@H]1[C@](C)(O)C(C)(C)C)[C@@H]1Cc4ccc(O)c5c4[C@@]3(CCN1CC1CC1)[C@H]2O5
outcome [1]: inactive
outcome [2]: inactive
AC50 [3]: 5.62 µM (active)
AC50 [4]: 3.16 µM (active)
AC50 [5]: 3.16 µM (active)
outcome [6]: inactive

CN1CCN(CCCN2c3ccccc3Sc3ccc(Cl)cc32)CC1
outcome [1]: inactive
outcome [2]: inactive
AC50 [3]: 7.08 µM (active)
AC50 [4]: 3.98 µM (active)
AC50 [5]: 3.98 µM (active)
AC50 [6]: 14.1 µM (active)

COc1cc2c(c(OC)c1OC)-c1ccc(OC)c(=O)cc1[C@@H](NC(C)=O)CC2
outcome [1]: inactive
AC50 [2]: 0.32 µM (active)
AC50 [3]: 22.4 µM (active)
AC50 [4]: 0.316 µM (active)
outcome [5]: inactive [Channel type: confirmation]
outcome [8]: inactive
AC50 [6]: 0.316 µM (active)

CNCC[C@H](Oc1cccc2ccccc12)c1cccs1
outcome [1]: inactive
outcome [2]: inactive
AC50 [3]: 6.31 µM (active)
AC50 [4]: 3.55 µM (active)
AC50 [5]: 3.55 µM (active)
AC50 [6]: 10 µM (active)

Cc1nc(Nc2ncc(C(=O)Nc3c(C)cccc3Cl)s2)cc(N2CCN(CCO)CC2)n1
outcome [1]: inactive
outcome [2]: inactive
AC50 [3]: 8.91 µM (active)
AC50 [4]: 7.94 µM (active)
AC50 [5]: 7.94 µM (active)
outcome [7]: inactive
AC50 [6]: 28.2 µM (active)

COc1ccc([C@@H]2Sc3ccccc3N(CCN(C)C)C(=O)[C@@H]2OC(C)=O)cc1
outcome [1]: inactive
outcome [2]: inactive
AC50 [3]: 28.2 µM (active)
AC50 [4]: 25.1 µM (active)
AC50 [5]: 25.1 µM (active)
outcome [6]: inactive

Fc1ccc([C@@H]2CCNC[C@H]2COc2ccc3c(c2)OCO3)cc1
outcome [1]: inactive
AC50 [2]: 5.02 µM (active)
AC50 [3]: 5.01 µM (active)
AC50 [4]: 3.98 µM (active)
AC50 [5]: 3.98 µM (active)
AC50 [6]: 5.01 µM (active)

OC(CCN1CCCC1)(c1ccccc1)C1CCCCC1 (stereo not drawn)
outcome [1]: inactive
outcome [2]: inactive
AC50 [3]: 25.1 µM (active)
AC50 [4]: 20 µM (active)
AC50 [5]: 20 µM (active)
AC50 [6]: 20 µM (active)

O=c1[nH]c2ccccc2n1C1CCN(CCCC(c2ccc(F)cc2)c2ccc(F)cc2)CC1
outcome [1]: inactive
AC50 [2]: 7.95 µM (active)
AC50 [3]: 3.16 µM (active)
AC50 [4]: 3.98 µM (active)
AC50 [5]: 3.98 µM (active)
AC50 [6]: 7.94 µM (active)

CC(CN1c2ccccc2Sc2ccccc21)N(C)C (stereo not drawn)
outcome [1]: inactive
outcome [2]: inactive
AC50 [3]: 39.8 µM (active)
AC50 [4]: 31.6 µM (active)
AC50 [5]: 31.6 µM (active)
AC50 [6]: 20 µM (active)

CN1C[C@H]2c3ccccc3Oc3ccc(Cl)cc3[C@@H]2C1
outcome [1]: inactive
outcome [2]: inactive
AC50 [3]: 22.4 µM (active)
AC50 [4]: 14.1 µM (active)
AC50 [5]: 14.1 µM (active)
AC50 [6]: 17.8 µM (active)

CNCCCN1c2ccccc2CCc2ccccc21
outcome [1]: inactive
outcome [2]: inactive
AC50 [3]: 10 µM (active)
AC50 [4]: 7.94 µM (active)
AC50 [5]: 7.94 µM (active)
AC50 [6]: 15.8 µM (active)

OCCN(CCO)c1nc(N2CCCCC2)c2nc(N(CCO)CCO)nc(N3CCCCC3)c2n1
AC50 [1]: 25.1 µM (active)
outcome [2]: inactive
outcome [3]: inactive
outcome [4]: inactive
outcome [5]: inactive
outcome [6]: inactive

Reference: PubChem BioAssay (NCATS)
